Bioassay records (PubChem BioAssay)
The entries come from a sample that favours hits as a whole.
Dicer inh – inhibitors of Dicer pre-microRNA processing, primary screen, biochemical, cat-ELCCA, chemiluminescence; Endoribonuclease Dicer (Homo sapiens), Q9UPY3; cat-ELCCA pre-miR-21 Dicer processing; hits give high values; z-score at 25 µM; 47,000 tested, 6% active; AID 1347074, 2019; in the data active means z-score above about 3, passing the limit was not always enough;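 further: higher signal means more uncleaved substrate so more Dicer inhibition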
Large screens that a line does not name were inactive.

COC(=O)c1ccc(/C=C/c2cccc(Cl)c2)s1	none
Cc1ccc(C)c(NCc2ccc3c(c2)OCO3)c1	Dicer inh 5.4
COC(=O)c1ccc(S(=O)(=O)N2CCCCCC2)n1C	none
COc1cccc(Cc2nnc(-c3ccc4c(c3)OCO4)o2)c1	none
COC(=O)c1ccc(N2C(=O)C3ON(c4ccccc4)C(c4ccc(OC)cc4OC)C3C2=O)cc1 (stereo unspecified)	none
CS/C(=N/S(=O)(=O)c1ccc(-n2nc(C(F)(F)F)cc2-c2cccs2)cc1)NNC(=O)Nc1ccccc1	Dicer inh 4.4
Cc1cc(Br)ccc1OCCCN1CCC(C)CC1	none
COc1ccccc1C1Nc2ccccc2NC2=C1C(=O)CC(c1cccs1)C2 (stereo unspecified)	none
O=C1C2ON(c3ccccc3)C(c3ccco3)C2C(=O)N1c1ccc(Br)cc1 (stereo unspecified)	none
COc1cccc(C2C3=C(CC(c4ccccc4)CC3=O)Nc3ccccc3N2C(=O)C2CC2)c1 (stereo unspecified)	Dicer inh 3.7
Cc1ccccc1-c1nc2ccccc2[nH]1	none
O=C1/C(=C/c2c(F)c(F)c(F)c(F)c2F)SC(=S)N1/N=C/c1ccc(Cl)cc1Cl	Dicer inh 12
FC(F)(F)c1ccc2nsnc2c1	none
NC(=O)N/N=C1\CCCc2ccccc21	none
Cc1ccc(C2/C(=C(\O)c3ccccc3)C(=O)C(=O)N2CCN2CCOCC2)o1 (stereo unspecified)	none
O=C(CSc1nc2ccccc2nc1N1CCCC1)NCc1ccco1	none
N#C/C(=C\c1ccc(Cl)c(Cl)c1)c1ccc(NC(N)=O)cc1	none
Cc1cn2c3ccccc3n(CCN3CCCC3)c2n1	none
COc1ccc(C(=O)/C=C/Oc2ccc(Cl)cc2)cc1	Dicer inh 4.4
Cc1ccc(-c2cc(O)cc3sc(=O)oc23)cc1C	Dicer inh 6.6
O=C(Nc1ccc(Br)cc1)C1CC(=O)N(c2ccccc2)C1 (stereo unspecified)	none
Cc1ccc2c(c1)CCCN2C(=O)c1scc(S(=O)(=O)c2ccc(Cl)cc2)c1C	none
CSc1n[nH]c(NS(=O)(=O)c2ccccc2Cl)c1-c1ccccn1	none
Nc1ncccc1OCc1ccccc1	none
Cc1onc(-c2ccccc2)c1C(=O)NC1CCCCC1NC(=O)c1c(-c2ccccc2)noc1C (stereo unspecified)	none
CC1CCN(C(=O)N2c3ccccc3Sc3ccccc32)CC1	none
COc1cccc(C2CC(c3ccccc3)=NN2C(=O)CCCC(=O)O)c1OC (stereo unspecified)	none
COc1ccccc1-c1nc(-c2ccc(-c3ccc(C)cc3)nc2OC)no1	none
O=[N+]([O-])c1cc(Cl)ccc1S(=O)(=O)c1ccccc1	none
N#C/C(=C\c1ccc(Cl)cc1)C(=O)C1CC1	none
CN1CCN(S(=O)(=O)c2ccc3ccccc3c2)CC1	none
c1ccc2c(c1)CCN2Cn1nnc2ccccc21	Dicer inh 4.4
O=C(NC(=S)NCc1ccncc1)c1ccccc1	Dicer inh 3.36
OCC(CO)(CO)NC(=S)Nc1ccc(F)c(Cl)c1	none
CSc1nnc2c(n1)OC(c1ccccc1C)N(C(C)=O)c1ccccc1-2 (stereo unspecified)	none
CC(=O)Cn1cc(Cl)c(=O)c(Cl)c1	none
CC(C)C[C@H](NC(=O)OCC1c2ccccc2-c2ccccc21)C(=O)O	Dicer inh 4.6
CCCOC(=O)C1=C(C)NC2=C(C(=O)CC(C)(C)C2)C1c1ccccc1OCCC (stereo unspecified)	none
O=C(Nc1cnc2sc3ccccc3n2c1=O)c1ccc(F)cc1	none
Cc1nc(C)c(C(=O)NNC(=O)c2ccc(C(F)(F)F)cc2)s1	none
Nc1ccc(-c2nc3ccc(C(=O)O)cc3s2)cc1	none
O=C(CC1CC(=O)Oc2ccccc21)Nc1nccs1 (stereo unspecified)	Dicer inh 3.8
CCCCN1COc2c(cc(Cl)c3cccnc23)C1	none
Cc1ccc(/C(O)=C2/C(=O)C(=O)N(CCCN3CCOCC3)C23C(=O)N(C)c2ccccc23)cc1F (stereo unspecified)	none
C=CCOc1ccc(C(=O)N(Cc2ccc(C(C)C)cc2)C2CCS(=O)(=O)C2)cc1 (stereo unspecified)	none
Cc1ccnc(NC(c2cc(C)ccc2O)c2ccc3cccnc3c2O)c1 (stereo unspecified)	Dicer inh 10.6
CCOC(=O)c1c(N(C)S(C)(=O)=O)sc(C)c1C	Dicer inh 3.65
COC(=O)c1cnn2c(C(F)F)cc(-c3ccc(C)cc3)nc12	none
Cc1c(C#N)c(NC(=O)c2ccc(C(C)(C)C)cc2)n(Cc2cccc(Cl)c2)c1C	none
O=S(=O)(c1cccc(C(F)(F)F)c1)N1CN2CN(C1)CN(S(=O)(=O)c1cccc(C(F)(F)F)c1)C2	none
CSc1nc(/C=N\c2nc(C)cc(C)n2)c(O)n1Cc1cccc(Cl)c1	none
CCCc1cc(N2CCN(CCO)CC2)n2c(nc3ccccc32)c1C#N	none
O=C(Nc1cc(C(F)(F)F)cc(C(F)(F)F)c1)NS(=O)(=O)c1ccc(Cl)cc1	none
CCOC(=O)C(CC)Oc1ccc2c(=O)c(-c3ccc(Cl)cc3)coc2c1 (stereo unspecified)	none
Cc1cc(C)c2c(=O)[nH]c(SCC(=O)c3ccc(O)c(O)c3)nc2n1	Dicer inh 3.7
c1coc(CNc2nc3ccccc3n2CCN2CCCCC2)c1	Dicer inh 6.1
COc1ccccc1C1C(C#N)=C2N=C(N)c3ccccc3N2C2=C1C(=O)CCC2 (stereo unspecified)	none
O=C(NC(=S)NN1CCOCC1)c1ccc(Oc2ccc(Cl)cc2)c([N+](=O)[O-])c1	none
CCc1c(O)nc2n(c1=O)CCS2	none
COC(=O)c1ccc(C2Nc3c(C)cc(C)cc3-c3cc(C)nn32)cc1 (stereo unspecified)	none
CCOc1ccc(C2c3c(oc4ccc(C)cc4c3=O)C(=O)N2Cc2ccc3c(c2)OCO3)cc1 (stereo unspecified)	none
COC(=O)c1c(-c2c(Cl)cccc2Cl)noc1NC(=O)O/N=C(\N)c1c(Cl)cccc1Cl	none
CCNC(=O)Nc1nc2ccccc2s1	Dicer inh 4.4
Cc1cccc(/C=C2\SC(=S)N(/N=C/c3ccc(Cl)cc3Cl)C2=O)c1	none
C#CCN1C(=O)C(O)(CC(=O)c2cc(C)ccc2C)c2ccccc21 (stereo unspecified)	none
COc1ccc(C(=O)c2oc3ccc(Cl)cc3c2N)cc1	none
CC1CN(CN2C(=O)c3ccccc3C2=O)CC(C)O1 (stereo unspecified)	Dicer inh 3.4
CN=C(N)NCCC[C@H](N)C(=O)O	none
COc1ccc(-c2nc3c([nH]2)c(=O)[nH]c(=O)n3C)cc1	none
O=C1c2ccccc2C(=O)c2c(NCCc3ccc(O)cc3)ccc(NCCc3ccc(O)cc3)c21	none
Fc1cccc(Cl)c1CSc1ccc(C(F)(F)F)cn1	none
Cc1csc2sc(-c3ccn[nH]3)c(C)c12	Dicer inh 3.5
Cn1c(=O)n(CC(=O)O)c(=O)c2c1nc1n2CCN1c1ccc(Cl)cc1	Dicer inh 3.4
CC(C)CNC(=S)NCCNC(=O)OC(C)(C)C	none
O=C(O)c1cc2n(n1)C(C(F)(F)F)CC(c1ccc(Cl)cc1)N2 (stereo unspecified)	none
O=c1o[nH]c(-c2ccccc2)c1N=Nc1ccc(Br)c(Cl)c1	none
O=C(Oc1ccc([N+](=O)[O-])cc1)N1CCCN(c2nc3ccc(Cl)cc3s2)CC1	none
O=c1[nH]c(=O)n(-c2nc(-c3ccccc3)oc2-c2ccccc2)cc1Cl	none
COC(=O)c1sc(C(C)(C)C)cc1CSc1ccc(Cl)cc1	none
CCOC(=O)c1sc2sc(-c3ccn[nH]3)c(C)c2c1C	none
